Experimental data published in PubChem BioAssay.
Active and inactive are the calls of the source.

How the values were obtained:
[1] = target: Albumin (Bos taurus) (UniProt P02769); assay: bovine serum albumin binders on microarray, profiling panel, artefact control for SMM control protein annotation, biochemical, small-molecule microarray, Alexa647 label, 635/667 nm fluorescence (AID 1118); details: BSA-A647 binding, fluorescence 635 nm, higher = more signal;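 further: score merges 667 nm emission intensity and signal-to-noise per printed compound spot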
Albumin (Bos taurus), sequence (P02769 whole entry, looked up): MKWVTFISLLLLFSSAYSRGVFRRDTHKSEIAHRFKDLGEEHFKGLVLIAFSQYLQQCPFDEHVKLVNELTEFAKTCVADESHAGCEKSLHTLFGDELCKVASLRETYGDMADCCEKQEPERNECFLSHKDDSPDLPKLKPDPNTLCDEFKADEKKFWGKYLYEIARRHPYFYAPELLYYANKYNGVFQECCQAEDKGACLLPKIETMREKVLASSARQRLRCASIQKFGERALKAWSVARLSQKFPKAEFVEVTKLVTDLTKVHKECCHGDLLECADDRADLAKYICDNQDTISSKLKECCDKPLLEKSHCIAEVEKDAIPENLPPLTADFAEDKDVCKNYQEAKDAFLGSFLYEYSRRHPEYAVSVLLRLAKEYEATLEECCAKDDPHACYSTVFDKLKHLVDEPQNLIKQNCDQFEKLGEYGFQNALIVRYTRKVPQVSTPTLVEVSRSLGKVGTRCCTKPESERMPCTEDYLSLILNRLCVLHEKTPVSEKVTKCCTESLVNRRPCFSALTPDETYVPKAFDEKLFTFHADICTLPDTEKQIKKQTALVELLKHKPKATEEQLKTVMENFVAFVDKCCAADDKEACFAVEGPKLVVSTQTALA

[2] = small-molecule microarray binders of probe aXIP, primary screen, biochemical, NeuroSMM set, 635/667 nm fluorescence (AID 1119); details: higher = more signal, called active from +8 up or from −8 down;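 further: probe is the protein aXip251-270 applied at 1 µg/mL to compound-printed slides; binding of probe to printed compounds measured as 667 nm fluorescence plus signal to noise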
[3] = small-molecule binders of probe aNOTCH3, primary screen, biochemical, small-molecule microarray, 635/667 nm fluorescence (AID 1120); details: higher = more signal;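 further: probe is a biotin-tagged antibody raised against NOTCH3 rather than NOTCH3 protein; score merges spot fluorescence near 667 nm with spot signal to noise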
[4] = small-molecule binders of probe aNOTCH2, primary screen, biochemical, small-molecule microarray, 635/667 nm fluorescence (AID 1121); details: higher = more signal;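 further: score merges feature fluorescence read at 667 nm with its signal to noise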
[5] = target: Carbonic anhydrase 2 (Homo sapiens) (UniProt P00918); assay: CAII small-molecule binders, profiling panel, biochemical, small-molecule microarray, Alexa647-labelled CAII (AID 1122); details: CAII-A647 binding fluorescence, higher = more signal
[6] = COS7 lysate on small-molecule microarray, probe aHis, 635 nm (AID 1123); details: COS7 cell lysate, fluorescence, higher = more signal;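 further: z-score combines 667nm fluorescence intensity with signal-to-noise per printed compound spot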
[7] = compound binding in COS7 lysate, probe aLAP1, primary screen, cell lysate, small-molecule microarray (AID 1124); details: probe aLAP1, fluorescence, higher = more signal;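 further: lysate comes from COS7 cells expressing LAP1 and is applied at 0.3 µg/mL; score merges spot fluorescence near 667 nm with signal-to-noise over triplicate slides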
[8] = tested on: Sam68 (KHDRBS1); assay: Sam68 small-molecule binders, primary screen, biochemical, small-molecule microarray, 635 nm fluorescence (AID 1125); details: small-molecule microarray binding, higher = more signal;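 further: score merges 667 nm channel intensity with signal to noise over triplicate slides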
[9] = tested on: Chordin-like protein 2 (CHRDL2); assay: CHRDL2 small-molecule binders, primary screen, biochemical, small-molecule microarray, 635 nm fluorescence (AID 1126); details: small-molecule microarray binding, fluorescence 635 nm; higher = more signal;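 further: printed compound slides probed with Chrdl2 protein at 4 µg/mL for 1 h at 4 C; score merges 667 nm emission intensity with signal to noise over three replicate slides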
[10] = target: Concanavalin-A (Canavalia ensiformis) (UniProt P02866); assay: ConA small-molecule binders, primary screen, artefact control for SMM control protein annotation, biochemical, small-molecule microarray, Alexa647 label, 635 nm (AID 1127); details: ConA-A647 binding fluorescence, higher = more signal;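 further: z combines 667 nm emission intensity with signal-to-noise across three replicate slides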
Concanavalin-A (Canavalia ensiformis), sequence (P02866 whole entry, looked up): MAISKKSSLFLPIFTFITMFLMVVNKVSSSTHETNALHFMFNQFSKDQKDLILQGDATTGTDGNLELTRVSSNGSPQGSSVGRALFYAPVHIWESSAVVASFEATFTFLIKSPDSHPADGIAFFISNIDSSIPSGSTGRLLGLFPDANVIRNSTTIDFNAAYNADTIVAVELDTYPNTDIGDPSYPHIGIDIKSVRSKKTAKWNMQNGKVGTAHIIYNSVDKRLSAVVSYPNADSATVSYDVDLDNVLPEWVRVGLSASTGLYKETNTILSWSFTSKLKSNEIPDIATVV

Row | SMILES | composite z-score [1] | composite Z-score [2] | composite z-score [3] | composite z-score [4] | composite z-score [5] | composite z-score [6] | composite z-score [7] | composite z-score [8] | composite z-score [9] | composite z-score [10]
1 | C=CC[C@@]1(C(N)=O)N=C(c2ccc(OCCCO)cc2)O[C@@H]1c1ccccc1CN=[N+]=[N-] | 0.85 | -0.631 (inactive) | 0.185 | -0.0712 | 0.875 | 3.25 | 1.13 | 1.3 | -0.41 | 1
2 | COCCCN1C(=O)[C@@]2(Cc3ccccc31)c1ccccc1C(=O)N(Cc1ccccc1C(F)(F)F)[C@H]2c1ccc(CO)cc1 | -0.857 | 0.225 (inactive) | -0.401 | 0.402 | 0.138 | -0.176 | -0.395 | 1 | 1.09 | 0.961
3 | COc1ccc(CCNC(=O)[C@@H]2c3ccccc3C(=O)N(C3Cc4ccccc4C3)[C@H]2c2ccc(CO)cc2)cc1 | 0.397 | 0.131 (inactive) | -0.0725 | -0.0907 | 0.705 | 2.21 | 0.0554 | 0.73 | -0.551 | 0.542
4 | CC(=O)NCCCC[C@@H]1NC(=O)[C@@H]2C[C@H](C(=O)NCCCCCCNC(=O)CS)[C@H](c3cccc(OCCO)c3)N2C1=O | -0.133 | 0.405 (inactive) | -0.0996 | -0.151 | 0.561 | 1.48 | 0.689 | 0.825 | 0.568 | 0.914
5 | COCCOC(=O)N1C(=O)[C@@]2(c3cc(C#Cc4ccc(OC)cc4)ccc31)[C@H](c1ccc(O)cc1)N1[C@H](c3ccccc3)[C@H](c3ccccc3)OC(=O)[C@H]1[C@@H]2C(=O)NC[C@H](O)c1ccccc1 | 0.298 | 0.434 (inactive) | 0.385 | -0.0878 | 0.317 | 1.04 | 0.693 | 1.29 | 0.374 | 1.17
6 | C=C[C@H](COC(C)=O)N(C(=O)OC(C)(C)C)S(=O)(=O)c1ccc(Br)cc1 | -0.19 | -0.526 (inactive) | 0.704 | 0.463 | 0.162 | 0.216 | 0.0842 | 0.355 | 0.55 | 0.193
7 | NCCCCCNC(=O)[C@@H]1C[C@@H]2C(=O)N[C@@H](Cc3ccccc3)C(=O)N2[C@@H]1c1cccc(OCCO)c1 | 0.654 | 0.376 (inactive) | 0.0087 | -0.112 | 0.698 | 1.18 | 0.463 | 0.861 | -0.0335 | 1.05
8 | O=C1O[C@H](c2ccccc2)[C@H](c2ccccc2)N2[C@H]1[C@@H](C(=O)O)[C@]1(C(=O)Nc3ccc(C#CC4=CCCCC4)cc31)[C@H]2c1ccccc1OCCO | 0.871 | 0.685 (inactive) | 0.806 | 0.0062 | 0.602 | 2.06 | 0.834 | 1.31 | 0.401 | 1.19
9 | CCCCCN1CC=CC23O[C@@H]4/C=C\CCCOC(=O)C4[C@H]2C(=O)N(CCCO)[C@@H]3C1=O (stereo not given in full) | 0.433 | -0.0981 (inactive) | -0.095 | -0.104 | 0.689 | 1.82 | 1.04 | 0.798 | -0.343 | 0.256
10 | CC(C)(C)C(=O)N[C@@H](c1ccc(Cl)cc1)[C@]1(C)C[C@H]1C1CCCCC1 | 0.886 | -0.149 (inactive) | 0.449 | 0.347 | 0.505 | 2.12 | 0.968 | 1.29 | -0.319 | 1.19
11 | O=C1OCCC/C=C\[C@H]2OC34C=CCN(CCN5CCOCC5)C(=O)[C@H]3N(CCCO)C(=O)[C@@H]4C12 (stereo not given in full) | -0.843 | 0.546 (inactive) | -0.182 | -0.178 | 0.888 | 3.72 | 1.6 | -0.284 | -0.575 | 0.167
12 | C=CCOC(=O)[C@@H]1[C@H]2C(=O)O[C@H](c3ccccc3)[C@H](c3ccccc3)N2[C@H](c2ccc(OCCOC(=O)[C@@H]3C[C@@H]4C(=O)N[C@@H](Cc5ccccc5)C(=O)N4[C@@H]3c3ccc(O)cc3)cc2)[C@@]12C(=O)Nc1ccc(I)cc12 | -0.47 | 0.364 (inactive) | 0.251 | -0.0984 | 0.299 | 1.28 | 0.0186 | 1 | 0.918 | 1.18
13 | O=C1[C@H]2C=C(Br)[C@H](C[C@@H]2OCCCCO)[C@@]12CO2 | 0.0664 | 0.572 (inactive) | -0.0918 | -0.162 | -0.191 | -0.574 | 0.102 | -0.264 | 0.483 | -0.0118
14 | COc1ccc(C(O)C2C=CC3C(=O)N(C)C(=O)C3N2N2CCCCC2)c2ccccc12 (stereo not given) | 0.9 | 0.476 (inactive) | 0.432 | -0.0351 | 0.448 | 2.89 | -0.32 | 1.31 | -0.147 | 1.21
15 | CC(C)C[C@@H]1NC(=O)[C@H]2C[C@@H](C(=O)NCCCCCCN(C)C)[C@@H](c3ccc(O)cc3)N2C1=O | -0.581 | 0.531 (inactive) | 0.0293 | -0.112 | 0.479 | 2.03 | 0.588 | 1.32 | 1.29 | 1.17
16 | CN1C(=O)C2C=CC(C(O)C3CCCCC3)N(Nc3ccc([N+](=O)[O-])cc3[N+](=O)[O-])C2C1=O (stereo not given) | 0.892 | -0.131 (inactive) | 0.23 | 0.0302 | 0.732 | 2.62 | 0.605 | 1.31 | -0.384 | 0.955
17 | COC(=O)C(CC#Cc1ccc2c(c1)[C@]1(C(=O)N2)[C@H](C(=O)O)[C@H]2C(=O)O[C@H](c3ccccc3)[C@H](c3ccccc3)N2[C@@H]1c1ccc(O)cc1)C(=O)OC | -0.266 | -1.69 (inactive) | -0.274 | -0.181 | 0.66 | 1.07 | 0.898 | 0.661 | -0.872 | -0.417
18 | CC(C)OC(=O)C=C1C[C@@H](c2ccccc2C(F)(F)F)O[C@@H](c2ccccc2C(F)(F)F)O1 | 0.629 | -0.309 (inactive) | -0.0044 | -0.216 | -0.0962 | 0.387 | 0.354 | 0.609 | 0.0577 | 0.257
19 | C=C(CCCC)C(=O)CC[C@H](OC(=O)c1cccnc1)c1ccccc1OCCO | 0.287 | 1.71 (inactive) | -0.0345 | -0.161 | 0.268 | 0.232 | 0.259 | -0.546 | 0.335 | 0.277
20 | O=C1NC(=O)C2C1C=CC(C(O)c1cccc3ccccc13)N2Nc1ccccn1 (stereo not given) | 0.421 | 0.0886 (inactive) | 0.138 | -0.0966 | 0.553 | 0.296 | 0.447 | 0.0488 | 0.394 | 0.506
21 | O=C1C2C=CC(C(O)c3c(F)cccc3Cl)N(Nc3ccccc3)C2C(=O)N1c1ccccc1 (stereo not given) | 0.876 | 0.229 (inactive) | 0.418 | 0.014 | 0.382 | 2.81 | 0.045 | 1.31 | -0.3 | 1.14
22 | CCOC(=O)[C@H]1C/C=C/C[C@H](C(=O)OCC)C(=O)O[C@H]2[C@@H](OC)O[C@H](CO)[C@@H](OC(=O)Nc3cccc(F)c3)[C@@H]2OC1=O | 0.407 | 0.46 (inactive) | 1.06 | 0.0593 | 0.66 | 1.86 | 0.903 | 1.19 | 0.306 | 0.189
23 | [N-]=[N+]=Nc1ccccc1C[C@]1(C(N)=O)N=C(c2ccc(OCCCO)cc2)O[C@H]1c1ccccc1 | 0.989 | 0.364 (inactive) | 0.0556 | -0.106 | 0.662 | 2.59 | 0.386 | 0.974 | -1.18 | 0.6
24 | Cc1ccc(C(C)CC(O)C2C=CC3C(=O)N(C)C(=O)C3N2NC(=O)OC(C)(C)C)o1 (stereo not given) | 1.01 | 1.31 (inactive) | 0.18 | -0.0925 | 0.642 | 2.44 | 0.934 | 1.21 | 0.541 | 1.05
25 | CC(=O)N1Cc2ccccc2C[C@@]2(COC(c3ccc(OCCCO)cc3)=N2)C1=O | 0.707 | -0.151 (inactive) | 0.286 | 0.16 | 0.669 | 2.38 | 0.16 | 1.3 | 0.341 | 1.15
26 | [N-]=[N+]=NCc1ccccc1C[C@]1(C(=O)NCC(O)CO)N=C(c2ccc(OCCCO)cc2)O[C@H]1c1ccccc1 (stereo not given in full) | 0.922 | -0.321 (inactive) | 0.062 | -0.0596 | 0.698 | 2.57 | 0.108 | -0.236 | -0.911 | -0.916
27 | COCCOC(=O)N1C(=O)[C@@]2(c3cc(C#CC4=CCCCC4)ccc31)[C@H](c1ccc(O)cc1)N1[C@H](c3ccccc3)[C@H](c3ccccc3)OC(=O)[C@H]1[C@@H]2C(N)=O | -0.353 | 0.544 (inactive) | 0.092 | -0.253 | 0.331 | 1.16 | 0.45 | 1.01 | 0.71 | 1.06
28 | COc1ccc(C(O)C2C=CC3C(=O)NC(=O)C3N2Nc2ccccn2)cc1 (stereo not given) | -0.131 | 0.841 (inactive) | 0.0256 | 0.0308 | 0.482 | 1.39 | 0.348 | -0.183 | 1 | -0.0999
29 | O=C1O[C@H](c2ccccc2)[C@H](c2ccccc2)N2[C@H]1[C@@H](C(=O)NC[C@H](O)c1ccccc1)[C@]1(C(=O)Nc3ccccc31)[C@H]2c1ccc(OCCO)cc1 | 0.466 | -0.249 (inactive) | -0.0647 | -0.082 | 0.59 | 1.67 | 0.218 | 1.31 | 0.25 | 1.14
30 | O=C1C2C=CC(C(O)c3ccc(F)cc3)N(Nc3ccccc3F)C2C(=O)N1c1ccccc1 (stereo not given) | 0.983 | 0.482 (inactive) | 0.323 | -0.0194 | 0.823 | 3.13 | -0.0953 | 1.13 | -0.868 | 0.493
